Sampled rows, rich in hits. Any-hit rate of the full collection: about 2.6%.
TWEAK-Fn14 inh = blocks TWEAK-Fn14 interaction in a reporter cell assay; inhibition, % at 10 µM; AID 1159606; actives 2% (n = 360,000); TWEAK-stimulated Fn14 reporter cells, luciferase luminescence, 8 h; in the data active = inhibition above about 50%
TROY NFkB inh = blocks TROY-dependent signaling in reporter cells; Q293 LMP1-TROYcd NF-kB luciferase reporter, 4 h; inhibition, % at 10 µM; actives 0.98% (n = 360,000);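 active = compounds whose plate-normalised and pattern-corrected inhibition of the luciferase reporter signal at the single screening dose is 50% or more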
EBV LMP1 NFkB = reduces LMP1-driven NF-kappaB luciferase signal; inhibition, % at 12.5 µM; actives 0.69% (n = 350,000); LMP1-induced NF-kappaB luciferase reporter cells, luminescence; in the data active = inhibition above about 41%; inconclusive = no clear call, values can overlap the other calls;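 also: 0% = neutral control wells and 100% = reference inhibitor control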
aDG glyco up = alpha-DG glycosylation activation | activation, % at 10 µM | AID 624168 | actives 0.22% (n = 360,000) | Pro5-aDG cells, alpha-DG glycosylation AlphaScreen (IIH6); 0% Pro5, 100% B10-LARGE cell signal;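 active = activation of at least 8% versus controls, or a plate z-score of at least 8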;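 also: Pro5 are CHO cells carrying HIG-tagged alpha-DG that lacks glycosylation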
HSP90 inh = HSP90 refolding inhibition in rabbit reticulocyte lysate; luciferase refolding luminescence, 3 h; inhibition, % at 5.6 µM; actives 0.91% (n = 290,000);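 active = inhibition above the screen-wide mean plus 3 SD, computed separately per campaign, cut at about 16% in these data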;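 also: 0% = DMSO wells and 100% = 60 µM geldanamycin wells; inhibitors lower the luminescence because luciferase stays unfolded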
LGR2 inh = inhibitors of bursicon-induced Drosophila LGR2 receptor cAMP signaling; HEK293 LGR2, CRE-luciferase, bursicon-stimulated, 4 h; inhibition, % at 9.99 µM; actives 0.35% (n = 380,000);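 active = drop in luminescence signal, shown as inhibition above about 50% in the replicate tests, limit read from the data, passing the limit was not always enough; inconclusive = probably only some replicates passing the limit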;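 also: agonist challenge used bursicon conditioned medium at about half maximal strength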
The depositor's hits bear a star; ? = inconclusive; · = no result given.

SMILES	TWEAK-Fn14 inh	TROY NFkB inh	EBV LMP1 NFkB	aDG glyco up	HSP90 inh	LGR2 inh
COC(=O)[C@H]1[C@H](CO)[C@H]2Cn3c(ccc(-c4ccccc4F)c3=O)[C@@H]1N2CC1CCCC1	·	·	·	·	·	-1
Cc1ccc(/C=C2\C(=O)NC(=S)N(c3ccccc3F)C2=O)s1	47	-7	3	0	2	88*
CCOC(=O)C(O)(c1ccc(NC(=S)NC(=O)c2ccc(Cl)cc2Cl)c(C)c1)C(F)(F)F (configuration not stated)	72*	58*	8	4	5	9
O=C1NC(=S)NC(=O)C1=Cc1cccn1-c1ccc(O)cc1	71*	49	16	0	1	·
COc1ccc(C#Cc2ccc([C@H]3[C@@H](CO)N4CCCCN(C(=O)Cc5ccncc5)C[C@H]34)cc2)cc1	·	·	·	·	·	-20
COc1ccc(CN2CCN(C(=O)Cc3ccccc3)CC2)c(OC)c1	-27	2	6	0	0	-14
CCOc1cccc(CNC2CN3CCC2CC3)c1 (configuration not stated)	-1	-6	-23	0	6	-2
Cc1ccc(O)c(C(=O)c2cc(C(=O)NCc3ccccc3)c(=O)n(Cc3ccccc3)c2)c1	4	16	-2	0	0	12
COC(=O)[C@H]1[C@H](CO)[C@H]2Cn3c(ccc(-c4ccncc4)c3=O)[C@@H]1N2S(=O)(=O)c1ccccc1F	·	·	·	·	·	-14
Cc1cccc(C)c1-n1nnnc1C(CCc1ccccc1)N1CCC(n2c(=O)[nH]c3ccccc32)CC1 (configuration not stated)	107*	81*	·	-1	·	11
OC[C@H]1[C@@H]2c3ccccc3NC[C@@H]2N1Cc1cccnc1	·	·	·	·	·	-1
O=P1(N(CCCl)CCCl)NCCCO1 (configuration not stated)	3	7	85*	0	-2	-3
CCCc1nc2ccc(Br)cc2c(=O)n1-c1ccc([N+](=O)[O-])c(C(F)(F)F)c1	46	47	44*	0	3	28
CCOC(=O)[C@]12Cc3cc(C)ccc3[C@H]1N(C1CCCCC1)C(=O)c1cc(OC)ccc12	101*	54*	·	0	·	68*
CCOc1ccc(-c2cc(C)[n+](CCc3ccc(OC)c(OC)c3)c(-c3ccc(OCC)cc3)c2)cc1	7	53*	10	0	5	27
COc1ccc(C#Cc2ccc([C@@H]3[C@H]4CN(C(=O)Cc5cccnc5)CCCCN4[C@H]3CO)cc2)cc1	·	·	·	·	·	24
O=C(O)COc1ccc(Cl)cc1Cl	-11	-2	-1	0	·	13
COc1ccc(C#Cc2ccc([C@H]3[C@@H](CO)N4CCCCN(C(=O)Cc5ccncc5)C[C@@H]34)cc2)cc1	·	·	·	·	·	-11
CC12CN3CN(C1)CC(c1ccccc1)(C3)C2=O	88*	·	1	0	4	·
COc1ccc(Cn2c(N)c(C(=O)NCc3ccco3)c3nc4ccccc4nc32)cc1	43	69*	-16	0	12	·
CN(Cc1cccc(-c2cccnc2)c1)C(=O)Oc1ccc([N+](=O)[O-])cc1	83*	56*	·	0	·	29
CCCCCn1c(N)c(C(=O)NCCN2CCOCC2)c2nc3ccccc3nc21	17	36	3	1	8	·
Cc1ccc(OC(=O)N(C)C[C@H]2OCc3ccccc3-c3c(n(C)c4ccccc34)C(=O)N([C@H](C)CO)C[C@@H]2C)cc1	·	·	·	·	·	19
COC(=O)C1=C(c2ccc(OCc3ccccc3)c(F)c2)C[C@@H]2CC[C@H]1N2C	21	52*	-10	0	·	14
O=C1CC(=O)N(Cc2ccccc2)C(=O)N1Cc1ccccc1	22	15	-1	0	·	2
SMILES	TWEAK-Fn14 inh	TROY NFkB inh	EBV LMP1 NFkB	aDG glyco up	HSP90 inh	LGR2 inh
C/C=C/c1ccc(C2[C@@H]3CN(Cc4cccnc4)C[C@H]2N3)cc1 (some centres not stated)	·	·	·	·	·	-4
CC[C@@]1(O)C(=O)OCc2c1cc1n(c2=O)Cc2cc3ccccc3nc2-1	·	·	·	·	2	·
COc1ccc(OC(=O)N(C)C[C@H]2OCc3ccccc3-c3c(n(C)c4ccccc34)C(=O)N([C@@H](C)CO)C[C@H]2C)cc1	·	·	·	·	·	-7
CC[C@@H](O)C[C@H]1CCC[C@@]2(C[C@@H]3OC(=O)/C=C/[C@@](C)(O)[C@@H](O)[C@H](C)[C@@H](O)[C@H](OC4CCC(N(C)C)C(C)O4)[C@@H](O)[C@](C)(O)CCCCC/C=C/[C@@H]4CC(C)(C)O[C@@]4(O)C[C@H](O2)[C@H]3C)O1 (some centres not stated)	61*	48	24	0	·	·
Fc1ccc(CNCCc2ccccc2F)cc1	30	70*	-12	0	0	-3
O=C(C1CCCN(c2nnc(-n3cccc3)s2)C1)N1CCC2(CC1)OCCO2 (configuration not stated)	74*	·	11	0	-1	·
CN1[C@@H]2CC[C@H]1CC(OC(=O)C1C=Nc3ccccc31)C2 (some centres not stated)	3	1	82*	0	-2	-4
CCCN1[C@@H]2Cn3c(ccc(-c4cccc(C(=O)N(C)C)c4)c3=O)[C@H]1[C@@H](C(=O)OC)[C@@H]2CO	·	·	·	·	·	5
COC(=O)C1=Nc2ccccc2/C1=C\c1c(O)n(-c2ccc(OC)cc2)c(=O)[nH]c1=O	65*	35	4	0	1	·
CC=Cc1ccc2n(c1=O)C[C@H]1[C@H](CO)[C@@H](C(=O)OC)[C@@H]2N1CC1CC1 (mixture of isomers)	·	·	·	·	·	-8

High-throughput results (PubChem)
